Measured values reported in PubChem BioAssay.
Calls of active or inactive are those of the source. Unless noted, how the calls were made is not given here.

experiment: P. aeruginosa biofilm formation inhibitors, primary screen, PAO1 strain, BacTiter-Glo luminescence, LB-PBS (AID 1144); details: 12 h, higher = more signal

z-score, inactive:
COC(=O)[C@@]1(Cc2ccc(OC)cc2)[C@H]2c3cc(C(=O)N4CCCC4)n(CCc4ccc(OC)c(Br)c4)c3C[C@H]2CN1C(=O)c1ccccc1 0.24
O=C1NC(=O)C2C1C=CC(C(O)c1cccc(O)c1)N2Nc1ccc(Cl)cc1Cl (stereo not drawn) -0.355
C=C(COC)C(=O)CC[C@@H](OC(C)=O)c1ccc(OCCO)cc1 -0.176

experiment: CREB reporter modulators without forskolin, primary screen, cell-based, PC12, CRE-LacZ reporter, unstimulated (AID 1145); details: no forskolin, luminescence, 4.5 h, higher = more signal, called active from +8 up or from −8 down

z-score, active:
CCCC[C@H]1OB(O)C[C@H]2C1=C(COC)C[C@H]1C(=O)C=CC(=O)[C@H]12 10.7
C=C(/C(=C/C[C@@H](OC(C)=O)c1ccccc1OCCO)c1cc(C(=O)OC)ccc1OC)C(C)C 16.2
C=C(CCCC)/C(=C/C[C@H](OC(C)=O)c1cccc(OCCO)c1)c1cc(C(=O)OC)ccc1OC 12.1

z-score, inactive:
CCCCN1CC=CC23O[C@@H]4C=CCOC(=O)[C@@H]4[C@H]2C(=O)N(CCO)[C@@H]3C1=O (stereo partly drawn) 0.0605
C=CC[C@@]12N=C(c3ccc(OCCCO)cc3)O[C@@H]1c1ccccc1N(Cc1ccccc1)C2=O 1.1
COCCOC(=O)N1C(=O)[C@@]2(c3cc(C#CCC(C(=O)OC)C(=O)OC)ccc31)[C@H](C(N)=O)[C@H]1C(=O)O[C@H](c3ccccc3)[C@H](c3ccccc3)N1[C@@H]2c1ccc(OCCO)cc1 0.478
CCOC(=O)C1=C(C(=O)OCC)N(S(=O)(=O)CC[Si](C)(C)C)[C@H](c2ccccc2)CC1 0.229
COC(=O)C1=CC(CCCO)=CC(c2ccc(CN3CCCC3)cc2)N(Cc2sc3ccccc3c2Cl)C=C1C(=O)OC (stereo not drawn) 0.209
C=CCNC(=O)[C@@H]1[C@H]2C(=O)O[C@H](c3ccccc3)[C@H](c3ccccc3)N2[C@H](c2ccc(O)cc2)[C@@]12C(=O)Nc1ccc(C#CC3(O)CCCCCC3)cc12 -1.69
NC(=O)NCC#Cc1ccc2c(c1)[C@]1(C(=O)N2)[C@H](C(=O)Nc2nc3ccccc3s2)[C@H]2C(=O)O[C@H](c3ccccc3)[C@H](c3ccccc3)N2[C@@H]1c1ccc(OCCO)cc1 0.182
COCCOC(=O)N1C(=O)[C@@]2(c3cc(C#CC4(O)CCCCCC4)ccc31)[C@H](c1ccccc1OCCO)N1[C@H](c3ccccc3)[C@H](c3ccccc3)OC(=O)[C@H]1[C@@H]2C(=O)N1CCCCCCC1 -1.01
COCCOC(=O)N1C(=O)[C@@]2(c3cc(C#CCCO)ccc31)[C@H](C(=O)N1CCc3cc(OC)c(OC)cc3C1)[C@H]1C(=O)O[C@H](c3ccccc3)[C@H](c3ccccc3)N1[C@@H]2c1ccccc1OCCO -0.89
[N-]=[N+]=NCc1ccccc1[C@H]1OC(c2ccc(OCCCO)cc2)=N[C@@]1(Cc1ccccc1)C(=O)N1CCOCC1 2.02
C=CCOC(=O)[C@H]1[C@@H]2C(=O)O[C@@H](c3ccccc3)[C@@H](c3ccccc3)N2[C@@H](c2ccc(OCCOC(=O)[C@@H]3C[C@@H]4C(=O)N[C@@H](CC(C)C)C(=O)N4[C@@H]3c3ccc(O)cc3)cc2)[C@]12C(=O)Nc1ccc(I)cc12 0.281
COCCOC(=O)N1C(=O)[C@@]2(c3cc(C#CCC(C(=O)OC)C(=O)OC)ccc31)[C@H](C(=O)N1CCc3cc(OC)c(OC)cc3C1)[C@H]1C(=O)O[C@H](c3ccccc3)[C@H](c3ccccc3)N1[C@@H]2c1ccc(O)cc1 0.0653
O=C1c2ccccc2[C@@]2(Cc3ccccc3N(Cc3ccccc3)C2=O)[C@H](c2ccc(CO)cc2)N1Cc1ccccc1 0.0279
CN(C)CCCC[C@@H]1NC(=O)[C@@H]2C[C@H](C(=O)NCCCCCCNC(=O)CS)[C@H](c3cccc(OCCO)c3)N2C1=O -0.256
CN(C)CCCC[C@@H]1NC(=O)[C@@H]2C[C@H](C(=O)NCc3ccc(F)cc3)[C@H](c3ccc(O)cc3)N2C1=O 0.557
C=CCNC(=O)[C@@H]1[C@H]2C(=O)O[C@H](c3ccccc3)[C@H](c3ccccc3)N2[C@H](c2ccccc2OCCO)[C@@]12C(=O)N(C(=O)OCCOC)c1ccc(C#CCCO)cc12 -0.0768
C=CCC(OC(C)=O)[C@@H]1[C@@H](N(Cc2cc3ccccc3o2)C(=O)c2ccc(-c3ccccc3)cc2)c2cc(OCCCO)ccc2N1C(=O)c1ccc2ccccc2n1 (stereo partly drawn) 2.46
COc1ccc(C#Cc2ccc3c(c2)[C@]2(C(=O)N3)[C@H](C(=O)Nc3nc4ccccc4s3)[C@H]3C(=O)O[C@H](c4ccccc4)[C@H](c4ccccc4)N3[C@@H]2c2ccc(OCCO)cc2)cc1 -1.43
C=CCC(OC(C)=O)[C@@H]1[C@@H](N(Cc2cc3ccccc3o2)C(=O)Cc2ccc(OC)cc2)c2cc(OCCCO)ccc2N1C(=O)Cc1ccc(OC)cc1 (stereo partly drawn) 0.469
COCCOC(=O)N1C(=O)[C@@]2(c3cc(C#CC4(O)CCCCCC4)ccc31)[C@H](C(=O)NC[C@H](O)c1ccccc1)[C@H]1C(=O)O[C@H](c3ccccc3)[C@H](c3ccccc3)N1[C@@H]2c1ccc(O)cc1 0.342
Cc1c(NC(=O)/C(C#N)=C/c2ccc(Cl)cc2)c(=O)n(-c2ccccc2)n1C -0.374
CCCC=C(CCC)[C@@H](NS(=O)(=O)c1ccc(Cl)cc1)c1ccccc1 0.197
CN(C)CCCNC(=O)[C@@]1(Cc2ccccc2I)c2ccccc2C(=O)N(Cc2ccccc2)[C@H]1c1ccc(CO)cc1 0.351
CCOC(=O)C[C@H]1[C@H](OC(=O)c2ccc(-c3ccccc3)cc2)[C@@H](NC(=O)c2ccc3ccccc3c2)c2cc(OCCCO)ccc2N1C(=O)c1ccccc1 0.544
C=C(CCCC)C(=O)CC[C@H](OC(=O)c1cccnc1)c1ccc(CO)o1 -0.117
COc1ccc(C#Cc2ccc3c(c2)[C@]2(C(=O)N3)[C@H](c3ccc(OCCO)cc3)N3[C@H](c4ccccc4)[C@H](c4ccccc4)OC(=O)[C@H]3[C@@H]2C(=O)O)cc1 -0.0515
COC(=O)[C@@]1(Cc2ccc(F)cc2)[C@H]2c3cc(C(=O)N(C)C)n(CCN4CCOCC4)c3C[C@H]2CN1C(=O)c1ccccc1 -0.372
CCCC[C@@H]1C[C@H]1[C@@H](NC(=O)c1ccc(C(F)(F)F)cc1)c1ccc(C(=O)OC)cc1 0.583
COC(=O)[C@@]1(Cc2ccccc2)[C@@H]2[C@@H](CC(=O)[C@H]2CC(=O)C(=O)N(C)C)CN1C(=O)c1ccccc1 0.201
COC(=O)[C@@]1(Cc2ccc(OC)cc2)[C@H]2c3cc(C(=O)N4CCCC4)n(CCc4ccc(OC)c(Br)c4)c3C[C@H]2CN1C(=O)c1ccccc1 0.387
O=C1NC(=O)C2C1C=CC(C(O)c1cccc(O)c1)N2Nc1ccc(Cl)cc1Cl (stereo not drawn) 0.629
C=C(COC)C(=O)CC[C@@H](OC(C)=O)c1ccc(OCCO)cc1 0.625
